Screening results: PubChem, several laboratories
Most compounds without a hit are left out; they make up all but 3.3% or so of the library.
697 NFkB inh: inhibitors of the PMA/ionomycin-induced NF-kB reporter in 697 B cells; 697 B-cell NF-kB luciferase reporter, 16 h; hit rate 0.33% among 330,000; inhibition, % at 4 µM; in the data active = inhibition above about 35%
Gli-Sufu block: blocks Gli-Sufu signaling in a luciferase reporter; Sufu-KO-LIGHT fibroblasts, Gli luciferase reporter luminescence; inhibition, % at 5 µM; hit rate 0.74% among 340,000;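 active = inhibition above about 55%, limit read from the data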;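 note: 0% = DMSO-treated cells and 100% = wells with medium but no cells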
Jurkat NFkB inh: lowers PMA/ionomycin-induced NF-kB signal in Jurkat cells; PMA/ionomycin-induced NF-kB luciferase reporter, luminescence; inhibition, % at 4 µM; hit rate 0.53% among 330,000; AID 435003; in the data active = inhibition above about 50%
esBAF inh: inhibitors of esBAF chromatin remodeling in mouse ES cells; Bmi1-luciferase knock-in reporter, 24 h; 100% = twice the neutral-well signal; reporter increase, % at 12.5 µM; hit rate 2% among 350,000; AID 602393; in the data active = activation above about 40%;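 note: 0% = median of the plate's neutral control wells and 100% = double that signal; a rise in the Bmi1 reporter signal indicates esBAF inhibition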
SMARCA2 activ: activators of SMARCA2 function; hit rate 1% among 370,000; MG213 cells, MMTV-luciferase reporter, dexamethasone, overnight; activation, % at 9.1 µM; AID 652017; in the data active = activation above about 7.8%;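 note: 0% = vehicle wells and 100% = reference activator wells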
Jurkat NFkB conf: lowers PMA/ionomycin-induced NF-kB signal in Jurkat cells. AID 435020. Jurkat NF-kB luciferase, 16 h. inhibition, % at 4 µM. shares compounds with Jurkat NFkB inh. hit rate 27% among 2,700;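 active = inhibition reaching about 45% at 4 µM in either replicate, limit read from the data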;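 note: plate controls were PMA/ionomycin stimulated DMSO wells for no effect and unstimulated DMSO wells for full effect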
697 NFkB conf: lowers PMA/ionomycin-induced NF-kB signal in 697 B cells; shares compounds with 697 NFkB inh; 697 B-cell NF-kB luciferase, 16 h; inhibition, % at 4 µM; hit rate 35% among 2,000; AID 449746; in the data active = inhibition mostly above about 28%, no sharp cut-off; inactive = mostly below about 22%
Gli-Sufu confirm: Gli-SUFU antagonism confirmation, single concentration; shares compounds with Gli-Sufu block; Sufu-KO-LIGHT cells, Gli luciferase reporter, luminescence; inhibition, % at 5 µM; hit rate 40% among 2,500;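 active = mean inhibition at 5 µM reaching about 45%, limit read from the data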;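 note: plate controls were DMSO-treated cells for no effect and wells lacking cells for full effect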
SufuKO cytotox: cytotoxicity counter-screen for Gli-SUFU antagonists; shares compounds with Gli-Sufu block; AID 651994; hit rate 32% among 2,500; cytotoxicity, % at 5 µM; Sufu-KO-LIGHT cells cytotoxicity, ATP luminescence;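 active = mean cytotoxicity at 5 µM above about 25%, limit read from the data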;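 note: cells exposed to compound overnight for roughly 16 to 18 hours; plate controls were DMSO wells with cells for no effect and medium without cells for full effect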
Wnt3a counter: Wnt3a reporter inhibition counter-screen | shares compounds with Gli-Sufu block | Wnt-LIGHT cells, Wnt3a-driven luciferase reporter, luminescence | inhibition, % at 6.25 µM | hit rate 20% among 2,500;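 active = mean inhibition above about 25%, limit read from the data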
Active calls of the source: *; i = inactive; . = not tested or not shown.

SMILES	697 NFkB inh	Gli-Sufu block	Jurkat NFkB inh	esBAF inh	SMARCA2 activ	Jurkat NFkB conf	697 NFkB conf	others
COC(=O)[C@H]1[C@H](CO)[C@H]2Cn3c(ccc(-c4ccccc4)c3=O)[C@@H]1N2CCc1ccccc1	.	.	.	-1	.	.	.
COC(=O)[C@@H]1[C@@H](CO)[C@@H]2Cn3c(ccc(-c4ccccc4F)c3=O)[C@H]1N2Cc1ccncc1	.	.	.	4	.	.	.
COc1ccc(-c2ccc([C@@H]3[C@@H](CO)N4CCCCN(C(=O)Cc5ccncc5)C[C@H]34)cc2)cc1	.	.	.	-7	.	.	.
CC(=O)OC(C)(C)/C=C/C(=O)[C@](C)(O)C1[C@H](O)C[C@@]2(C)C3CC=C4C(C[C@H](O)C(=O)C4(C)C)[C@]3(C)C(=O)C[C@]12C (stereo partly drawn)	56*	85*	92*	-1	.	62*	71*
CC(=O)O[C@H]1[C@H]2O[C@]23[C@@H]2CC[C@]4(O)C[C@@H](O)CC[C@]4(C)C2CC[C@]3(C)[C@H]1c1ccc(=O)oc1 (stereo partly drawn)	71*	-2	96*	-7	.	91*	85*
CC1CN(c2ccc([N+](=O)[O-])c3cccnc23)CC(C)N1 (stereo not drawn)	-275	-10	-16	1	0	.	-62
COC(=O)[C@@H]1[C@@H](CO)[C@@H]2Cn3c(ccc(-c4ccccc4F)c3=O)[C@H]1N2	.	.	.	-1	.	.	.
C[C@H]1CCC[C@H](O)CCCCCc2cc(O)cc(O)c2C(=O)O1	9	3	7	18	4	.	.
CC1CCC/C=C/C2CC(O)CC2C(O)/C=C/C(=O)O1 (stereo not drawn)	69*	88*	97*	-65	-9	-22	80*
O=C(O)[C@@H]1[C@@H](CO)[C@@H]2Cn3c(ccc(-c4ccncc4)c3=O)[C@H]1N2C(=O)C1CC1	.	.	.	1	.	.	.
C=C1C(=O)O[C@@H]2C[C@@H](C)[C@@H]3C=CC(=O)[C@@]3(C)[C@@H](OC(=O)CC(=O)O[C@H]3[C@@H]4C(=C)C(=O)O[C@@H]4C[C@@H](C)[C@@H]4C=CC(=O)[C@]43C)[C@H]12	104*	93*	93*	-87	-8	100*	101*
O=[N+]([O-])c1ccc(N2CCCC2)c2ncccc12	-2	3	17	.	-2	.	.
N#Cc1ccc(-c2ccc([C@@H]3[C@H](CO)N4CCCCN(C(=O)Cc5ccccc5)C[C@@H]34)cc2)cc1	.	.	.	0	.	.	.
COCC(=O)N1[C@@H]2Cn3c(ccc(C4=CCCC4)c3=O)[C@H]1[C@@H](C(=O)OC)[C@@H]2CO	.	.	.	0	.	.	.
C[C@@H]1O[C@@H](O[C@H]2C[C@@H](O)[C@]3(CO)[C@@H]4C(CC[C@]3(O)C2)[C@@]2(O)CC[C@H](C3COC(=O)C3)[C@@]2(C)C[C@H]4O)[C@H](O)[C@H](O)[C@H]1O (stereo partly drawn)	i	-3	95*	-6	3	67*	i
NC(=O)c1cn(C2OC(CO)C(O)C2O)c2ncnc(N)c12 (stereo not drawn)	104*	87*	100*	-25	-13	97*	106*
COC(=O)[C@@H]1[C@@H](CO)[C@@H]2Cn3c(ccc(-c4cccnc4)c3=O)[C@H]1N2S(=O)(=O)c1ccccc1F	.	.	.	-5	.	.	.
C=CCn1c(O)c(C(C)=NC(C)c2ccccc2)c(=O)[nH]c1=O (stereo not drawn)	41*	10	-2	-1	-3	.	30*
C=CCn1c(O)c(C(C)=NCCC(c2ccccc2)c2ccccc2)c(=O)[nH]c1=O	-5	16	-14	.	-1	.	.
Cc1ccccc1S(=O)(=O)N1[C@@H]2c3ccc(-c4cccnc4)c(=O)n3C[C@H]1[C@H](CO)[C@H]2C(=O)O	.	.	.	2	.	.	.
C[C@H]1CCC/C=C/C2C[C@H](O)CC2[C@H](O)/C=C/C(=O)O1 (stereo partly drawn)	71*	87*	98*	-59	.	-25	81*
C/C(=C\c1ccc(N(C)C)cc1)[N+](=O)[O-]	38*	0	19	8	-3	.	12
O=c1[nH]c(O)c(/C=C2/C=CC(c3cc(Cl)ccc3Cl)=N2)c(=O)[nH]1	36*	4	17	3	-2	.	7
C[C@]12CC[C@H](O)C[C@H]1CC[C@@H]1[C@@H]2C[C@@H](O)[C@]2(C)[C@@H](C3=CC(=O)OC3)CC[C@]12O	-272	-3	98*	4	-10	74*	-331
CN(C)c1ccc(/C=C/[N+](=O)[O-])cc1	3	-33	-32	.	-3	.	.
SMILES	697 NFkB inh	Gli-Sufu block	Jurkat NFkB inh	esBAF inh	SMARCA2 activ	Jurkat NFkB conf	697 NFkB conf	others
CC(=O)O[C@@H]1/C=C/[C@](C)(O)C[C@@H](C)C/C=C/[C@H]2[C@H](O)C(C)=C(C)[C@H]3[C@H](Cc4ccccc4)NC(=O)[C@@]123	29	23	-6	.	.	.	.
C=C1C(=O)O[C@H]2C[C@@H](C)[C@@H]3C=CC(=O)[C@@]3(C)C[C@H]12	-341	61*	88*	.	-8	63*	-235
CC12CCC(O)CC1CCC1C2CCC2(C)C(C3=CC(=O)OC3)C(O)CC12O (stereo not drawn)	.	-5	.	.	6	.	.
CC(C)c1oc(=O)cc2c1[C@@H](O)[C@H]1OC(=O)[C@@]3(C)C[C@@H](O)[C@@H](O)[C@@]2(C)C13 (stereo partly drawn)	-265	46	90*	-4	5	90*	-99
COc1cc2c(c(OC)c1OC)-c1ccc(O)c(=O)cc1C(NC(C)=O)CC2 (stereo not drawn)	-212	61*	55*	-2	1	1	.	Gli-Sufu confirm=66*;SufuKO cytotox=61*;Wnt3a counter=29*
COC(=O)[C@@H]1[C@@H](CO)[C@@H]2Cn3c(ccc(-c4ccccc4F)c3=O)[C@H]1N2C(=O)C1CCC1	.	.	.	0	.	.	.
Cc1cc(OCC(=O)N2CCC(C(N)=O)CC2)c2c3c(c(=O)oc2c1)CCCC3	42*	5	-8	5	1	.	30*
NC(=O)c1c(Br)n(C2OC(CO)C(O)C2O)c2ncnc(N)c12 (stereo not drawn)	.	4	.	.	-2	.	.
COC(=O)[C@H]1[C@H](CO)[C@H]2Cn3c(ccc(-c4ccccc4)c3=O)[C@@H]1N2CC1CCCCC1	.	.	.	-6	.	.	.
